# Pf growth 48h – inhibits P. falciparum growth in the first generation, 48 h | P. falciparum luciferase growth in erythrocytes, 48 h | Potency, µM (series often up to 28.7 µM), without a hit: top-dose activity change, negative = inhibition, usual class: inhibitors | actives 5.9% (n = 310,000)
#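 Erythrocytes infected with P. falciparum carrying an integrated firefly luciferase reporter (2% hematocrit, 0.1% parasitemia final) were exposed to compounds in RPMI 1640 with 0.5% Albumax at 37 C, 5% CO2. Growth inhibition was scored as reduced luminescence.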
# AMA1-RON2 inh – disrupts binding of P. falciparum AMA1 to RON2. actives 0.2% (n = 360,000). Potency, µM (doses to about 58.2 µM), for the others: at the top dose activity change, negative = inhibition, most hits filed as inhibitors. AlphaScreen AMA1-biotinylated RON2 peptide binding;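 further: 0% = vehicle wells and -100% = peptide control; nearly all actives have a fitted effect of over 45% in size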
#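 AMA1 (3D7) with his tag at 25 nM final met compounds first, then biotinylated RON2 peptide at 25 nM; detection used donor plus acceptor beads, 10 µg/mL apiece, read by AlphaScreen after 30 min at room temperature.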
# AmpC inh no detg – blocks E. coli AmpC beta-lactamase in detergent-free assay; AmpC nitrocefin hydrolysis, absorbance 480 nm, 0.0001% Triton; Potency, µM (series often up to 57.1 µM), for the others: at the top dose activity change, negative = inhibition, most hits filed as inhibitors; actives 0.52% (n = 330,000); AID 485341;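 further: plate controls were no compound for no effect and no enzyme for full effect; nearly all actives have a fitted effect of over 20% in size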
# Target sequence (P00811 whole entry, looked up): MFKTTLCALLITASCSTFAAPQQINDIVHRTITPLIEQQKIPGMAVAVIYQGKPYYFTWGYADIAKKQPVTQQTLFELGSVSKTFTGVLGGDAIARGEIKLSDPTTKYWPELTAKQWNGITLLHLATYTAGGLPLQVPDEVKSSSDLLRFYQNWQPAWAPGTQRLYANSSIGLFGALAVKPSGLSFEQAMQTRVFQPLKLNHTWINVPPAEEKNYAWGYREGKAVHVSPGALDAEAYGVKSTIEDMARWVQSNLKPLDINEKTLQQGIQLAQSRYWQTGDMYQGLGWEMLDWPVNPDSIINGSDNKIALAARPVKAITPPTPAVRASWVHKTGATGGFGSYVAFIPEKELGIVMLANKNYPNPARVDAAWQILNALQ
#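 AmpC (5.3 nM in the dispensed reagent) in 20 mM phosphate pH 7.0 with 0.01% (detergent screen) or 0.0001% Triton X-100 was preincubated with compounds for 15 min at room temperature. Nitrocefin was then added from an 800 uM solution, and hydrolysis was followed at 480 nm.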
# AmpC detergent – inhibitors of E. coli AmpC beta-lactamase with detergent | P00811 | AmpC hydrolysis of nitrocefin, absorbance 480 nm, 0.01% Triton | Potency, µM (titrated, usually from 114 µM), without a hit: top-dose activity change, negative = inhibition, most hits filed as inhibitors | actives 0.041% (n = 370,000);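 further: 0% = no-compound wells and -100% = no-enzyme wells; nearly all actives have a fitted effect of over 25% in size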
#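 AmpC (5.3 nM in the dispensed reagent) in 20 mM phosphate pH 7.0 with 0.01% (detergent screen) or 0.0001% Triton X-100 was preincubated with compounds for 15 min at room temperature. Nitrocefin was then added from an 800 uM solution, and hydrolysis was followed at 480 nm.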
# HCV inh – blocks hepatitis C virus | Huh7.5.1 HCVcc-Cre infection, luciferase reporter, 44 h | Potency, µM (top dose mostly 41.8 µM), for the others: top-dose activity change, negative = inhibition, actives largely listed as inhibitors | actives 3.4% (n = 340,000) | AID 651820
#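 After 44 h co-culture of compound, cells and HCVcc-Cre (~0.5 moi), substrate is added for 15 min at room temperature and luciferase measured over 15 sec. Cells were seeded at 1,000/well and pre-cultured 4 h.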
# Pf growth 96h – P. falciparum growth inhibition at 96 hour, primary screen for plastid delayed-death inhibitors. Potency, µM (doses to about 28.7 µM), inactives show at the top dose activity change, negative = inhibition, usual class: inhibitors. actives 6.9% (n = 320,000). P. falciparum luciferase reporter growth, 96 h. AID 504834
#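 P. falciparum expressing integrated firefly luciferase grown in erythrocytes (2% hematocrit, 0.05% parasitemia final) with compounds for 96 hours at 37 C, 5% CO2. Growth inhibition read as loss of luminescence after adding luciferase detection reagent.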
# The depositor's hits bear a star; ? = inconclusive; nt = no result given; [ ] = dose if it differs, or a comment. Compounds with a hit are over-represented: about 11% of the library has one in this group of screens. The call rests on the fitted dose curve; in most records, active means well fitted curve in the direction sought with a large enough effect; inconclusive means small, poorly fitted or top-dose-only effect, or another doubt; inactive means no such curve, though single readings can be large; an effect the other way counts as inactive or inconclusive. Unless noted, on the % scale 0 is the no-effect control and ±100 the full control effect; potency means the concentration at half of the fitted maximal effect.
SMILES,Pf growth 48h,AMA1-RON2 inh,AmpC inh no detg,AmpC detergent,HCV inh,Pf growth 96h
CCN(CC)c1ccc(NC(=O)c2ccc3c(c2)OCO3)c(C)c1,4%,0%,-25%,1%,11µM*,131%
COc1ccc(Nc2ncnc3sc(-c4ccccc4)cc23)cc1,?,8%,-45%,-4%,10µM*,-2%
CC(C)=CCc1c(O)cc2c(=O)c3ccc(O)cc3oc2c1O,nt,-16%,nt,nt,?,nt
CCCCNC(=O)C(c1ccc(OCC(=O)OC)c(C(=O)OC)c1)N(CCc1c[nH]c2ccccc12)C(=O)CCCCCN1C(=O)NC(c2ccc(-c3ccccc3)cc2)C(C(=O)OCc2ccccc2)=C1C (stereo unspecified),2.3µM*,nt,32%,-5%,nt,2.9µM*
COc1cc2c(cc1OC)n(Cc1ccc([N+](=O)[O-])cc1)c(=O)n1nc(-c3ccccc3)nc21,nt,nt,nt,-5%,nt,nt
CC(NC(=O)C(=O)N1CCOCC1)C(c1cccs1)N1CCN(c2ccccc2F)CC1 (stereo unspecified),?,-1%,148%,-3%,1%,?
COc1ccc(-c2c([C@H]3[C@H]4C=CC[C@@H](C)[C@@H]4C(=O)N3Cc3ccccc3)ccc3ccccc23)cc1OC,2.3µM*,-13%,24%,2%,?,2.9µM*
COc1ccc(OC)c(NC(=O)Cn2cnc3onc(-c4ccc(Cl)cc4)c3c2=O)c1,nt,nt,nt,-3%,nt,nt
COc1ccc(C2=NOC(Cn3nc(C(=O)NCc4ccco4)cc3-c3ccccc3)C2)cc1 (stereo unspecified),13µM*,-19%,-31%,-5%,?,10µM*
COc1ccccc1NS(=O)(=O)c1cccc(C(=O)NCC2(N(C)C)CCCCC2)c1,-27%,84%,-12%,?,-11%,?
CCOC(=O)C1=C(C)N=c2s/c(=C\c3cc(OC)c(OC)c(OC)c3)c(=O)n2C1/C=C/c1ccccc1 (stereo unspecified),15µM*,6%,-23%,?,?,2.1µM*
CCC(=O)N1CCc2cc(Br)cc(S(=O)(=O)CC(=O)OC)c21,?,1%,8%,0%,19%,15µM*
COCCOC(=O)c1[nH]c2c(c1C)C(=O)CC(c1ccc(OC)c(OC)c1)C2 (stereo unspecified),-22%,-8%,2%,?,10µM*,29%
Cc1ccc(OCCN2CCN(c3ncnc4sc(C)c(C)c34)CC2)cc1,nt,-23%,122%,-8%,2.5µM*,?
COC(=O)C1(S(=O)(=O)c2cc(Br)cc3c2N(C(C)=O)CC3)CC1,9.3µM*,10%,3%,-9%,7%,77%
CCOc1ccccc1NC(=O)c1nn(C)c2c1CSc1ccccc1-2,nt,nt,nt,22%,nt,nt
CCn1c(=O)c2sccc2n2c(CCC(=O)Nc3ccc(F)cc3)nnc12,nt,nt,nt,-2%,nt,nt
COc1cc(OC)c(NC(=O)CCc2nc(C3=CCN(Cc4cccc(Cl)c4)CC3)no2)cc1Cl,nt,nt,nt,17%,nt,nt
O=C(CN1c2ccccc2Sc2ccccc21)N/N=C/c1ccc(Cl)cc1Cl,?,3%,-31%,5%,?,?
Cc1ccc(-c2nnn(CC(=O)N(c3ccccc3)C(C(=O)NCC3CCCO3)c3ccc(F)cc3)n2)o1 (stereo unspecified),12%,-6%,-13%,-3%,6%,-22%
C#CCOCCOCCOCCNc1nc(N2CCN(C(=O)Cn3cc(CCCN=C(N)N)nn3)CC2)nc(N2CCN(C(=O)Cn3cc(CC(C)O)nn3)CC2)n1 (stereo unspecified),nt,-3%,nt,nt,21%,nt
CCN(Cc1ccccc1)S(=O)(=O)c1cc(C(=O)NC2CCCCCC2)ccc1OC,?,3%,4%,-14%,?,?
CC(C)Cn1c(CN2CCN(C(=O)c3ccco3)CC2)nc2c1c(=O)n(C)c(=O)n2C,4%,1%,25%,-5%,12%,69%
Cc1nn(Cc2ccc(Cl)cc2Cl)c(C)c1NC(=O)CCl,0.59µM*,-1%,0%,-14%,13µM*,10µM*
COc1ccccc1NC(=S)N(CCc1c(C)[nH]c2ccccc12)Cc1cccs1,?,-5%,40µM*,?,?,?
